Out of some 39,000 compounds screened, about 3,300 (8.5%) were called active. For the sample, actives were picked, then their nearest neighbours and some compounds at random.
tested on: HepG2; assay: cytotoxicity call (relative viability < 0.9); conditions: 10 µM

Structure (SMILES)	cytotoxicity call
Cc1ccc(S(=O)(=O)N(C)C[C@@H]2OCCCC[C@H](C)Oc3ccc(NC(=O)Nc4ccc(C(F)(F)F)cc4)cc3C(=O)N([C@@H](C)CO)C[C@@H]2C)cc1	inactive
Cc1noc(C)c1S(=O)(=O)N(C)C[C@@H]1Oc2ccc(NS(=O)(=O)c3ccccc3)cc2C(=O)N([C@H](C)CO)C[C@@H]1C	inactive
O=c1/c(=C\c2ccc(F)cc2)sc2n1CCN=2	inactive
COc1ccc(-c2nc(N3CCOCC3)c3sc(CN(C)c4ncc(C(=O)NO)cn4)cc3n2)cn1	active
C[C@@H]1CCCCO[C@@H](CN(C)Cc2ccc(Cl)c(Cl)c2)[C@@H](C)CN([C@@H](C)CO)C(=O)c2cc(NC(=O)Nc3ccccc3)ccc2O1	inactive
Cc1cccnc1[C@@H](NC(=O)C1CCN(CCOc2ccc(Cl)cc2Cl)CC1)c1ccc(Cl)cc1	inactive
Cc1ccc(-c2cnc3c(c2)C(=O)N([C@@H](C)CO)C[C@H](C)[C@H](CN(C)C(=O)Cc2ccncc2)O3)cc1	inactive
C[C@@H](NC(=O)C[C@@H]1CC[C@@H](NC(=O)CN2CCOCC2)[C@@H](CO)O1)c1ccccc1	inactive
C[C@@H]1CN([C@@H](C)CO)C(=O)c2cc(-c3cccnc3)cnc2O[C@H]1CN(C)C(=O)Nc1ccc2c(c1)OCO2	inactive
CNC(=O)CN(C#N)c1nc(N(C)C)nc(N(C)C)n1	inactive
C[C@@H]1O[C@@H](Oc2c(-c3cc(O)c(O)c(O)c3)oc3cc(O)cc(O)c3c2=O)[C@H](O)[C@H](O)[C@H]1O	inactive
O=C(CCCN1CCC(O)(c2ccc(Cl)cc2)CC1)c1ccc(F)cc1	active
COc1ccc([Si](C)(C)[C@@H]2[C@@H](CCO)O[C@]3(C(=O)N(Cc4ccc(N5C(=O)c6ccccc6Oc6ccccc65)cc4)c4ccccc43)[C@H]2C)cc1	active
O=C(Nc1nccs1)[C@@H]1[C@@H](CO)[C@@H]2Cn3c(cccc3=O)[C@H]1N2C(=O)C1CC1	inactive
C[C@@H]1CN([C@H](C)CO)C(=O)Cc2cc(NC(=O)Nc3ccc(C(F)(F)F)cc3)ccc2O[C@@H]1CN(C)C(=O)NC1CCCCC1	active
CC(C)Cc1ccc(C(C)C(=O)O)cc1 (stereo not given)	inactive
COc1ccc(NC(=O)Nc2ccc3c(c2)C(=O)N([C@H](C)CO)C[C@@H](C)[C@H](CN(C)S(=O)(=O)c2ccc(C)cc2)OCCCC[C@H](C)O3)cc1	active
COCCNCCn1cnc2c1c(=O)[nH]c(=O)n2C	inactive
COc1ccc(S(=O)(=O)Nc2ccc3c(c2)C(=O)N([C@H](C)CO)C[C@H](C)[C@H](CN(C)Cc2ccccc2)OCCCC[C@@H](C)O3)cc1	inactive
Cc1ccc(S(=O)(=O)Nc2ccc3c(c2)C(=O)N([C@H](C)CO)C[C@@H](C)[C@H](CN(C)C(=O)C2CCCCC2)OCCCC[C@@H](C)O3)cc1	inactive
COc1ccc2c3c([nH]c2c1)[C@@H](CO)N(C[C@]13CCN(CC1)C(=O)Nc1ccc(cc1)F)C(=O)c1ccc(cc1)F	inactive
Cc1ccc(S(=O)(=O)Nc2ccc3c(c2)C(=O)N([C@H](C)CO)C[C@H](C)[C@@H](CN(C)C(=O)Nc2cccc4ccccc24)OCCCC[C@@H](C)O3)cc1	inactive
Cn1cnc(CCNC(=O)C[C@@H]2CC[C@@H]3[C@H](COC[C@H](O)CN3C(=O)Nc3ccc(Cl)cc3)O2)c1	inactive
COc1ccc(S(=O)(=O)Nc2ccc3c(c2)C(=O)N([C@H](C)CO)C[C@H](C)[C@H](CN(C)Cc2ccc(Cl)c(Cl)c2)OCCCC[C@H](C)O3)cc1	inactive

Structure (SMILES)	cytotoxicity call
Cc1ccc(S(=O)(=O)n2cc([C@H]3CC(=O)N(C(=O)OCc4ccccc4)[C@H]3C(=O)Nc3cccc4cccnc34)c3ccccc32)cc1	inactive
Cc1ccc(S(=O)(=O)Nc2ccc3c(c2)C(=O)N([C@H](C)CO)C[C@H](C)[C@@H](CN(C)S(=O)(=O)c2ccc(F)cc2)OCCCC[C@@H](C)O3)cc1	inactive
COc1ccc(C#Cc2ccc3c(c2)[C@]2(C(=O)N3)[C@H](C(=O)O)[C@H]3C(=O)O[C@H](c4ccccc4)[C@H](c4ccccc4)N3[C@@H]2c2ccccc2OCCO)cc1	inactive
C[C@@H]1CN([C@H](C)CO)C(=O)c2cc(NC(=O)CCC(F)(F)F)ccc2O[C@H]1CN(C)Cc1ccc(C(=O)Nc2ccccc2N)cc1	inactive
Cc1ccc(S(=O)(=O)N(C)C[C@H]2Oc3ccc(N(C)C)cc3CC(=O)N([C@@H](C)CO)C[C@@H]2C)cc1	inactive
COc1ccc(NC(=O)Nc2ccc3c(c2)C(=O)N([C@H](C)CO)C[C@@H](C)[C@H](CN(C)S(C)(=O)=O)O3)cc1	active
CCn1c(N)nc2c1c(=O)[nH]c(=O)n2C	inactive
C[C@H](CO)N1C[C@H](C)[C@H](CN(C)Cc2ccncc2)Oc2ccc(NS(=O)(=O)c3cccs3)cc2C1=O	inactive
Cn1nccc1NC(=O)/C=C/C(=O)O	inactive
Cc1noc(C)c1S(=O)(=O)Nc1ccc2c(c1)CC(=O)N([C@@H](C)CO)C[C@H](C)[C@H](CN(C)Cc1ccncc1)O2	inactive
C[C@@H]1CN([C@H](C)CO)C(=O)c2cc(NC(=O)NC3CCCCC3)ccc2O[C@H]1CN(C)C(=O)Nc1ccc(C(F)(F)F)cc1	inactive
C[C@@H]1CN([C@H](C)CO)C(=O)c2cc(NS(=O)(=O)c3cccs3)ccc2O[C@@H](C)CCCCO[C@H]1CN(C)Cc1ccccc1	inactive
COc1ccc(C=CC(=O)c2ccc(O)cc2O)cc1	inactive
CN1CCC(=C2c3ccccc3CCc3sccc32)CC1.O=C(O)CC(O)C(=O)O	inactive
C[C@H](CO)N1C[C@H](C)[C@H](CN(C)Cc2ccc(C(F)(F)F)cc2)OCCCC[C@H](C)Oc2ccc(NC(=O)NC3CCCCC3)cc2C1=O	inactive
Cc1noc(C)c1S(=O)(=O)Nc1ccc2c(c1)C(=O)N([C@H](C)CO)C[C@@H](C)[C@@H](CN(C)Cc1ccc(C(=O)O)cc1)O2	inactive
CCN1CCCC1CNC(=O)c1cc(S(=O)(=O)CC)c(N)cc1OC (stereo not given)	active
Cc1ccccc1S(=O)(=O)N1C[C@@H](O)COC[C@@H]2O[C@H](CC(=O)N3CCC(Cc4ccccc4)CC3)CC[C@H]21	inactive
C=CCC[C@@H](Cc1ccc(F)cc1)C(=O)OC[C@@H](NC(=O)[C@@H](CC=C)CC(=O)N(CCO)Cc1ccccc1)c1ccccc1	active
C[C@H](CO)N1C[C@H](C)[C@@H](CN(C)S(=O)(=O)c2cccs2)OCCCC[C@H](C)Oc2ccc(NC(=O)Nc3ccc(F)cc3)cc2C1=O	inactive
COc1ccc(CNC(=O)c2cc3c(c(-c4cccc(-c5ccc(C#N)cc5)c4)n2)[C@@H](CCO)N([S@](=O)C(C)(C)C)C3)cc1	inactive
C[C@@H]1CN([C@H](C)CO)C(=O)Cc2cc(NS(=O)(=O)c3cn(C)cn3)ccc2O[C@@H]1CN(C)C(=O)NC1CCCCC1	inactive
C[C@@H]1CN([C@@H](C)CO)C(=O)CCCn2nncc2CO[C@@H]1CN(C)C(=O)C1CC1	inactive
C[C@@H]1CN([C@H](C)CO)C(=O)c2cccc(NS(=O)(=O)c3ccc(F)cc3)c2O[C@@H]1CN(C)Cc1ccc(-c2ccccc2)cc1	inactive

Structure (SMILES)	cytotoxicity call
C[C@H]1CN([C@@H](C)CO)C(=O)c2cc(NS(=O)(=O)c3ccccc3)ccc2O[C@@H]1CN(C)Cc1ccc(-c2ccccc2)cc1	inactive
CC(OC1OCCN(C(C)c2nc(=O)[nH][nH]2)C1c1ccc(F)cc1)c1cc(C(F)(F)F)cc(C(F)(F)F)c1 (stereo not given)	active
C[C@H]1CN([C@@H](C)CO)C(=O)Cc2cc(N(C)C)ccc2O[C@@H]1CN(C)S(=O)(=O)c1ccc(Cl)cc1	inactive
COCC#Cc1ccc2c(c1)O[C@@H](CN(C)C(=O)CN(C)C)[C@H](C)CN([C@H](C)CO)S2(=O)=O	inactive
C[C@@H]1CN([C@@H](C)CO)C(=O)CCCn2cc(nn2)CO[C@@H]1CN(C)S(=O)(=O)c1cn(C)cn1	inactive
C[C@@H]1CCCCO[C@@H](CN(C)Cc2ccc(C(F)(F)F)cc2)[C@H](C)CN([C@H](C)CO)C(=O)c2cc(NC(=O)Nc3ccc(F)cc3)ccc2O1	inactive
CCS(=O)(=O)N[C@@H]1C=C[C@H](CC(=O)NCc2ccccn2)O[C@@H]1CO	inactive
CCS(=O)(=O)N1C[C@]2(CN(Cc3cccc(c3)Cl)[C@@H](CO)c3c2c2ccc(cc2n3C)OC)C1	inactive
C[C@H]1CCCCO[C@@H](CN(C)C(=O)c2ccncc2)[C@@H](C)CN([C@@H](C)CO)C(=O)c2cc(NC(=O)NC3CCCCC3)ccc2O1	inactive
N=C1SCCN1CC(=O)O	inactive
C[C@@H]1CN([C@H](C)CO)C(=O)c2cc(NC(=O)C3CCCCC3)ccc2O[C@@H](C)CCCCO[C@H]1CN(C)S(=O)(=O)c1ccc(F)cc1	inactive
NNC(=O)CN1CCCc2ccccc21	inactive
CS(=O)(=O)N1CCc2c(-c3cnc(N)nc3)nc(N3CCOCC3)nc21	active
C[C@H](CO)N1C[C@H](C)[C@@H](CN(C)Cc2ccc(Cl)c(Cl)c2)OCCCC[C@H](C)Oc2ccc(NS(=O)(=O)c3ccc(Cl)cc3)cc2C1=O	inactive
Cc1ccc(S(=O)(=O)Nc2ccc3c(c2)C(=O)N([C@H](C)CO)C[C@H](C)[C@@H](CN(C)Cc2ccc(Cl)c(Cl)c2)OCCCC[C@H](C)O3)cc1	inactive
C[C@@H]1CN([C@H](C)CO)C(=O)c2cc(NC(=O)Cn3cnnn3)ccc2O[C@H]1CN(C)Cc1ccc(C(=O)O)cc1	inactive
C[C@@H]1CCCCO[C@H](CN(C)Cc2ccc(Cl)c(Cl)c2)[C@@H](C)CN([C@@H](C)CO)C(=O)c2cc(NC(=O)NC3CCCCC3)ccc2O1	inactive
CCNC(=O)c1csc(N)n1	inactive
C[C@H]1CN([C@@H](C)CO)S(=O)(=O)c2ccc(C#CC3CCCC3)cc2O[C@H]1CN(C)Cc1cncnc1	inactive
C[C@@H]1CCCCO[C@H](CN(C)S(=O)(=O)c2ccc(Cl)cc2)[C@H](C)CN([C@@H](C)CO)C(=O)c2cc(NC(=O)NC3CCCCC3)ccc2O1	inactive
COc1ccc(-c2cnc3c(c2)C(=O)N([C@H](C)CO)C[C@H](C)[C@@H](CN(C)C(=O)Cc2ccccn2)O3)cc1	inactive
O=C(OC(C(F)(F)F)C(F)(F)F)N1CCN(Cc2ccc(C(F)(F)F)cc2N2CCCC2)CC1	inactive
